# Several values for one entry are separate records, joined by “and”; a condition that tells them apart may be missing. Equal values may be shown once. Inconclusive results are not listed. Where a call stands in place of a potency, no number is given. Values without a mark were called inactive. Activity calls are given as the source filed them. The call rests on the fitted dose curve; in most records, active means well fitted curve in the direction sought with a large enough effect; inconclusive means small, poorly fitted or top-dose-only effect, or another doubt; inactive means no such curve, though single readings can be large; an effect the other way counts as inactive or inconclusive.
# Key:
# TAB165 = experiment: qHTS profiling for inhibitors of Plasmodium falciparum proliferation (AID 504749); further: nearly all actives have a fitted effect of over 60% in size; further: potency means the concentration at half of the fitted maximal effect; conditions: P. falciparum in erythrocytes, SYBR Green DNA, 72 h; series mostly up to 28.7 µM
# How it was run: (§1)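 Parasite proliferation within erythrocytes, 72 h exposure. Endpoint: SYBR Green I fluorescence after overnight lysis at room temperature. Controls: 0.29 uM artemisinin, DMSO.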
# W2 = experiment: as above; conditions: P. falciparum in erythrocytes, SYBR Green DNA, 72 h; series mostly up to 28.7 µM
# How it was run: as §1
# CRL-7250 [1] = experiment: Cytotoxic Profiling of Annotated Libraries Using Quantitative High-Throughput Screening (AID 1296008); conditions: Five cell lines viability, CellTiter-Glo ATP luminescence, 48-72 h; max response: active compounds read low; further: nearly all actives have a fitted effect of over 60% in size; further: potency means the concentration at half of the fitted maximal effect
# How it was run: (§2)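 Compounds were pin-transferred onto cells and incubated 48 or 72 hr at 37 degree Celsius, 95% humidity. CellTiter-Glo was added, plates sat 10 min at room temperature, then ATP-coupled luminescence was imaged as the viability read-out.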
# HEK293 = experiment: as above; conditions: Five cell lines viability, CellTiter-Glo ATP luminescence, 48-72 h; max response: active compounds read low
# How it was run: as §2
# NIH3T3 [2] = experiment: as above; conditions: Five cell lines viability, CellTiter-Glo ATP luminescence, 48-72 h; max response: active compounds read low
# How it was run: as §2
# MCC-13 = experiment: qHTS assay to identify novel small-molecules to repurpose for Merkel cell carcinoma treatment (AID 1296009); conditions: MCC and control cell lines, CellTiter-Glo viability, 72 h; series mostly up to 46 µM; further: nearly all actives have a fitted effect of over 60% in size; further: potency means the concentration at half of the fitted maximal effect
# How it was run: (§3)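 qHTS format: cells treated with library compounds in DMSO across 8 (NPC) or 11 (MIPE) concentrations. Readout after 72 hr at 37 degree celsius was CellTiter-Glo luminescence.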
# MCC-26 = experiment: as above; conditions: MCC and control cell lines, CellTiter-Glo viability, 72 h; series mostly up to 46 µM
# How it was run: as §3
# MKL-1 = experiment: as above; conditions: MCC and control cell lines, CellTiter-Glo viability, 72 h; series mostly up to 46 µM
# How it was run: as §3
# MKL-2 = experiment: as above; conditions: MCC and control cell lines, CellTiter-Glo viability, 72 h; series mostly up to 46 µM
# How it was run: as §3
# UISO = experiment: as above; conditions: MCC and control cell lines, CellTiter-Glo viability, 72 h; series mostly up to 46 µM
# How it was run: as §3
# WaGa = experiment: as above; conditions: MCC and control cell lines, CellTiter-Glo viability, 72 h; series mostly up to 46 µM
# How it was run: as §3
# C33A = experiment: Primary qHTS to identify gynecologic anti-cancer compounds using libraries of approved drugs and bioactive compounds (AID 1345084); conditions: Gynecologic cancer cell panel viability, ATPlite luminescence, 48 h; series mostly up to 57.5 µM; further: nearly all actives have a fitted effect of over 55% in size
# How it was run: (§4)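 Cell viability after 48 h drug treatment, ATPlite luminescence readout; five doses.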
# CAOV3 = experiment: as above; conditions: Gynecologic cancer cell panel viability, ATPlite luminescence, 48 h; series mostly up to 57.5 µM
# How it was run: as §4
# CASKI = experiment: as above; conditions: Gynecologic cancer cell panel viability, ATPlite luminescence, 48 h; series mostly up to 57.5 µM
# How it was run: as §4
# KB-3-1 = experiment: Cytotoxic Profiling of Annotated Libraries Using Quantitative High-Throughput Screening (AID 1296008); conditions: Five cell lines viability, CellTiter-Glo ATP luminescence, 48-72 h; max response: active compounds read low; further: nearly all actives have a fitted effect of over 60% in size; further: potency means the concentration at half of the fitted maximal effect
# How it was run: as §2
# HaCat [3] = experiment: as above; conditions: Five cell lines viability, CellTiter-Glo ATP luminescence, 48-72 h; max response: active compounds read low
# How it was run: as §2
# HACAT [4] = experiment: qHTS assay to identify novel small-molecules to repurpose for Merkel cell carcinoma treatment (AID 1296009); conditions: MCC and control cell lines, CellTiter-Glo viability, 72 h; at 44.8 µM (top of the series) unless noted; further: nearly all actives have a fitted effect of over 60% in size; further: potency means the concentration at half of the fitted maximal effect
# How it was run: as §3
# NIH3T3 [5] = experiment: as above; conditions: MCC and control cell lines, CellTiter-Glo viability, 72 h; at 44.8 µM (top of the series) unless noted
# How it was run: as §3
# CRL-7250 [6] = experiment: as above; conditions: MCC and control cell lines, CellTiter-Glo viability, 72 h; series mostly up to 44.8 µM
# How it was run: as §3
smiles,measurement,setting,value
CCC1(C2=NCCN2)Cc2ccccc2O1 (stereo not drawn),Potency,TAB165,11.2 µM (active)
same,Potency,W2,3.79 µM (active)
same,max response,CRL-7250 [1],-2.42%
same,max response,HEK293,2.14%
same,max response,NIH3T3 [2],-1.86%
same,Potency,MCC-13,inactive
same,Potency,MCC-26,inactive
same,Potency,MKL-1,inactive
same,Potency,MKL-2,inactive
same,Potency,UISO,inactive
same,Potency,WaGa,inactive
same,Potency,C33A,inactive
same,Potency,CAOV3,inactive
same,Potency,CASKI,inactive
Cc1ncc(CNC(=O)N(CCCl)N=O)c(N)n1,Potency,TAB165,inactive
same,Potency,W2,inactive
same,max response,CRL-7250 [1],0.0102%
same,max response,HEK293,2.72%
same,max response,KB-3-1,2.09%
same,max response,NIH3T3 [2],-2.43%
same,Potency,MCC-13,inactive
same,Potency,MCC-26,inactive
same,Potency,MKL-1,inactive
same,Potency,MKL-2,inactive
same,Potency,UISO,inactive
same,Potency,WaGa,inactive
same,Potency,C33A,inactive
same,Potency,CAOV3,inactive
same,Potency,CASKI,inactive
CC(C)(N)Cc1ccc(Cl)cc1,Potency,TAB165,inactive
same,max response,CRL-7250 [1],0.791%
same,outcome,HaCat [3],inactive
same,max response,KB-3-1,-1.79%
same,outcome,NIH3T3 [2],inactive
same,outcome,HACAT [4],inactive
same,Potency,MCC-13,inactive
same,Potency,MCC-26,inactive
same,Potency,MKL-1,inactive
same,Potency,MKL-2,inactive
same,outcome,NIH3T3 [5],inactive
same,Potency,UISO,inactive
same,Potency,WaGa,inactive
same,Potency,C33A,inactive
same,Potency,CAOV3,inactive
same,Potency,CASKI,inactive
CNC(=O)N1N=C(c2ccc(N)cc2)c2cc3c(cc2CC1C)OCO3 (stereo not drawn),Potency,HEK293,23.1 µM (active)
same,max response,HaCat [3],-13.3% and -0.52%
same,max response,NIH3T3 [2],-39.3%
same,Potency,MKL-1,inactive
same,Potency,MKL-2,7.43 µM (active)
same,Potency,WaGa,16.6 µM (active)
same,Potency,C33A,inactive
NC(=O)c1cn(Cc2c(F)cccc2F)nn1,outcome,CRL-7250 [6],inactive
CC(CN(C)C)CN1c2ccccc2CCc2ccccc21 (stereo not drawn),outcome,CRL-7250 [6],inactive
CN(C)CCc1c[nH]c2ccc(C[C@H]3COC(=O)N3)cc12,outcome,CRL-7250 [6],inactive
COc1cc2nc(N3CCN(C(=O)C4CCCO4)CC3)nc(N)c2cc1OC (stereo not drawn),outcome,CRL-7250 [6],inactive
O[C@@H]1CO[C@H]2[C@@H]1OC[C@@H]2O,outcome,CRL-7250 [6],inactive
C=C1C[C@@H]2[C@H](CC[C@]3(C)C(=O)CC[C@@H]23)[C@@]2(C)C=CC(=O)C=C12,max response,KB-3-1,-16.4%
same,Potency,MCC-13,inactive
same,Potency,MCC-26,inactive
same,Potency,MKL-2,13.3 µM (active)
same,Potency,UISO,inactive
same,Potency,C33A,inactive
same,Potency,CASKI,inactive
Oc1ccc(Cl)cc1Cc1ccccc1,Potency,TAB165,6.31 µM (active)
same,Potency,W2,4.78 µM (active)
same,max response,CRL-7250 [1],-21.4%
same,max response,HaCat [3],-19.2%
same,max response,KB-3-1,-1.59% and -11.5%
same,max response,NIH3T3 [2],-10.2%
same,Potency,MCC-13,inactive
same,Potency,MCC-26,inactive
same,Potency,MKL-1,inactive
same,Potency,MKL-2,21.9 µM (active)
same,Potency,UISO,34.7 µM (active)
same,Potency,C33A,inactive
same,Potency,CAOV3,inactive
same,Potency,CASKI,inactive
CCN(CC)CCN1C(=O)CN=C(c2ccccc2F)c2cc(Cl)ccc21,Potency,W2,4.78 µM (active)
same,max response,CRL-7250 [1],-7.13%
same,max response,HaCat [3],0.85%
same,max response,KB-3-1,-5.99%
same,outcome,NIH3T3 [2],inactive
same,Potency,MCC-13,inactive
same,Potency,MCC-26,inactive
same,Potency,MKL-1,inactive
same,Potency,MKL-2,inactive
same,outcome,NIH3T3 [5],inactive
same,Potency,UISO,inactive
same,Potency,WaGa,inactive
same,Potency,C33A,inactive
same,Potency,CAOV3,inactive
same,Potency,CASKI,inactive
